Compound activity: PubChem BioAssay, several laboratories
Rows were chosen to be rich in hits. Some 2.3% of all compounds tested hit in one or more screens of this group.
IDE inh – human IDE inhibitors in live cells, primary screen, fluorescence polarization, HEK cells, FAbetaB substrate | Insulin-degrading enzyme (Homo sapiens), P14735 | FAbetaB cleavage | inhibition, % at 5.59 µM | 0.41% of 320,000 active | AID 434962, 2010;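 active = percent inhibition above the average of all tested compounds plus 3 SD, set per screening campaign, cut at about 16% in these data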;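 also: IDE supplied by intact live HEK cells; FP after avidin binding of uncleaved biotin substrate so inhibition keeps polarization high; 0% = DMSO wells and 100% = 60 µM reference IDE inhibitor Ii1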
Target sequence (P14735 whole entry, looked up): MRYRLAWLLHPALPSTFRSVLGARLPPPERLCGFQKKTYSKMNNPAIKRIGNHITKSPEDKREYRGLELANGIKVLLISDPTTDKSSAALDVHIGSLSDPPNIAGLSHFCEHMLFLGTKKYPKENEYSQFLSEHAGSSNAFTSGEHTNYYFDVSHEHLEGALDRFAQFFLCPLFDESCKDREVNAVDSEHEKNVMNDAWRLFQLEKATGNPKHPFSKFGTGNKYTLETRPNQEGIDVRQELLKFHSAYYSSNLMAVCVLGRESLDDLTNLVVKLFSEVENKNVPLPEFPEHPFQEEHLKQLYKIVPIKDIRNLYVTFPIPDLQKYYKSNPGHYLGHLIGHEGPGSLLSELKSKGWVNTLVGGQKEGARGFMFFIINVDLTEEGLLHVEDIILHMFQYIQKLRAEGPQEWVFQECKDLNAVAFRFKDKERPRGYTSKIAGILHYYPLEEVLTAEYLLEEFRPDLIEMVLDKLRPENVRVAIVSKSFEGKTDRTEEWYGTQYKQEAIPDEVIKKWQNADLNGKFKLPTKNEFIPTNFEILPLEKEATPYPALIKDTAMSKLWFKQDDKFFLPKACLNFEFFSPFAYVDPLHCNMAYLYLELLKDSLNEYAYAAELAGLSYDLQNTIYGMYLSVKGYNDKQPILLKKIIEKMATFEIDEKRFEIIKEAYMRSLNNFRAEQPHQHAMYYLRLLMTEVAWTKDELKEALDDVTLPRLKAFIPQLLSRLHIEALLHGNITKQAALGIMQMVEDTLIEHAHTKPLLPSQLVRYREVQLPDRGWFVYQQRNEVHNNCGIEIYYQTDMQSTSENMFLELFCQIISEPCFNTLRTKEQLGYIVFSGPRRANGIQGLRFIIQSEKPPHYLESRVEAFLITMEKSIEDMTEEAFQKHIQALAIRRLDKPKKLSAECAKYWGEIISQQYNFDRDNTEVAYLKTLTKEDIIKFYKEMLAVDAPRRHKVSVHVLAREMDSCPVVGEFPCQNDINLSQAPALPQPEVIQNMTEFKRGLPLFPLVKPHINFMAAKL
Rin1 Abl inh – inhibitors of Rin1-Abl protein binding, primary screen, biochemical, TR-FRET; Tyrosine-protein kinase ABL1 (Homo sapiens) + Ras and Rab interactor 1 (Homo sapiens), …; inhibition, % at 7.35 µM; 0.4% of 360,000 active; AID 588664, 2011; in the data active = inhibition above about 5%, passing the limit was not always enough
Calb FLC – C. albicans growth inhibition with fluconazole, primary screen, CaCi-2 strain, Alamar Blue fluorescence; AID 1979, 2009; growth inhibition, % (no concentration beside the values); C. albicans CaCi-2 (fluconazole-resistant clinical isolate) + fluconazole, 48 h; 0.57% of 300,000 active;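 active = growth inhibition above about 58% in most replicates, limit read from the data, passing the limit was not always enough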;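 also: all wells also contain fluconazole at 8 µg/ml as a sub-toxic cotreatment; 0% = median of DMSO wells and 100% = median of geldanamycin control wells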
TPT1 inhibitor – Candida albicans TPT1 enzyme inhibitors, primary screen, biochemical, fluorescence polarization. tRNA 2'-phosphotransferase TPT1 (Candida albicans SC5314). recombinant caTPT1, FP RNA substrate dephosphorylation. inhibition, % at 5 µM. 0.81% of 300,000 active. AID 1962, 2009;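 active = inhibition above the mean of all tested compounds plus 3 SD, set per screening campaign, cut at about 24% in these data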;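 also: plate controls were DMSO alone for no effect and ferristatin control at 100 nM for full effect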
IDE cell activ – human IDE activators in live cells, primary screen, fluorescence polarization, HEK cells, FAbeta-B substrate; activation, % at 5.96 µM; FAbeta-B cleavage; 0% vehicle, 100% cell-free pure enzyme wells; Insulin-degrading enzyme (Homo sapiens), P14735; 0.073% of 340,000 active; AID 493087, 2011;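 active = activation above the mean of all tested compounds plus 3 SD, set per screening campaign, cut at about 17% in these data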
Rpn11 inh – Rpn11 (PSMD14) deubiquitinase inhibitors, primary screen, biochemical, fluorescence polarization, uHTS; 26S proteasome non-ATPase regulatory subunit 14 (Homo sapiens), O00487; human 26S proteasome, Ub4-pepOG fluorescence polarization; 20S core pre-blocked with epoxomicin; inhibition, % at 20 µM; 0.59% of 360,000 active;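 active = inhibition at 20 µM, scaled to each plate's controls, above about 33%, limit read from the data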
Rin1-Abl confirm – Rin1-Abl binding inhibitor retest, confirmation, biochemical, TR-FRET; shares compounds with Rin1 Abl inh; purified proteins; inhibition, % at 7.35 µM; 49% of 1,300 active; AID 602124, 2011; in the data active = inhibition above about 6.5%
GFP quench-1 – GFP fluorescence inhibitors and quenchers, artefact control for Rin1-Abl interaction inhibitor project, biochemical; inhibition, % at 6.75 µM; inhibitors/quenchers counterscreen; 8.5% of 1,300 active; shares compounds with Rin1 Abl inh; in the data active = inhibition above about 6.5%;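 also: ABL1-eGFP fusion protein alone without its partner RIN1-SBP; 0% = protein with vehicle and 100% = wells lacking protein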
GFP quench dose – GFP fluorescence inhibitors and quenchers, dose response, artefact control for Rin1-Abl interaction inhibitor project, biochemical; shares compounds with Rin1 Abl inh; GFP fluorescence interference/quenching counterscreen; IC50, µM; 230 tested, under 10 active; AID 602182, 2012;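 also: ABL1-eGFP fusion protein alone without its RIN1 binding partner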
GFP quench-2 – GFP fluorescence inhibitors and quenchers, late-stage follow-up, artefact control for Rin1-Abl interaction inhibitor project, biochemical, dose response; shares compounds with Rin1 Abl inh; GFP fluorescence quenching counterscreen; IC50, µM; 25 tested, under 10 active; AID 602397, 2012
Active calls of the source: *; . = not tested or not shown. Unless noted, no rule for the calls is given here.

SMILES	IDE inh	Rin1 Abl inh	Calb FLC	TPT1 inhibitor	IDE cell activ	Rpn11 inh	Rin1-Abl confirm	GFP quench-1	others
COc1ccc(C(=O)C2CCCN(Cc3cccn3-c3nccs3)C2)cc1OC (stereo not drawn)	2	6.0*	1	0	0	7	-3	-1
Cc1csc(SCC(=O)NC(=O)Cc2ccccc2)n1	-4	-5	6	1	1	3	.	.
CCN(CC)C(=O)c1ccc(NS(=O)(=O)c2ccc3[nH]c(=O)[nH]c3c2)cc1	.	4	-6	.	2	4	.	.
COc1ccc(/C=C2\N=C(c3ccccc3)N(c3ccc(C(=O)O)cc3)C2=O)cc1OC	5	0	2	16	7	11	.	.
COc1ccc(OC)c(Nc2nc(-c3cccs3)cs2)c1	2	2	0	2	-5	29	.	.
COc1ccc(OC)c(NC(=O)CC2C(=O)NCCN2C(=O)Nc2cccc(Cl)c2)c1 (stereo not drawn)	4	9.2*	-8	1	-6	-6	13*	1
COC(=O)CSc1nc(C)cc(C(F)(F)F)c1C#N	10	0	0	4	2	2	.	.
Cn1c(=O)[nH]c(=O)c2c1nc(NCc1ccco1)n2Cc1ccccc1Cl	0	13*	1	-3	1	0	18*	-1	GFP quench dose=>68
CN(C(=O)c1ccc(NC(=O)Cc2ccc(NC(=O)C3CCN(C(=O)C4CCCC4)CC3)cc2)cc1)C1CCCC1	.	22*	.	.	0	6	27*	-1	GFP quench dose=>67
CC(=O)c1ccc(OCc2cc(C(=O)N3CCC[C@H]3CO)no2)cc1	8	11*	-1	-4	-5	-1	10*	-1
c1ccc(-n2ncc3c(NCc4ccco4)ncnc32)cc1	-1	1	0	-3	1	-2	.	.
CCOC(=O)c1c(NC(=O)CN2C(=O)NC3(CCCCC3C)C2=O)sc(C)c1CC (stereo not drawn)	-2	-3	.	2	4	5	.	.
CC(C)=CCC[C@](C)(O[C@@H]1O[C@H](CO[C@@H]2OC[C@H](O[C@@H]3OC[C@@H](O)[C@H](O)[C@H]3O)[C@H](O)[C@H]2O)[C@@H](O)[C@H](O)[C@H]1O)C1CC[C@]2(C)C1[C@H](O)CC1[C@@]3(C)CC[C@H](O)C(C)(C)C3[C@@H](O)C[C@]12C (stereo partly drawn)	-1	1	.	.	1	0	.	.
O=C(N/N=C/c1ccccc1)c1ccc(-c2ccccc2)cc1	3	3	11	-2	1	2	.	.
O=C(O)CCC(=O)c1ccc2sc3ccccc3c2c1	.	-2	.	.	3	-2	.	.
CCOC(=O)C1=C(C)Nc2nnnn2C1c1ccc(OC)c(Br)c1 (stereo not drawn)	-4	11*	2	-1	0	2	-1	-1
COc1cc(C)c(C(=O)CSc2nnc(CNC(=O)c3ccco3)n2C)cc1C	-6	1	1	0	4	0	.	.
CCOC(=O)N1CCC2(CC1)C(C#N)=C(N)OC1=C2C(=O)CC(C)C1 (stereo not drawn)	1	17*	17	1	-5	8	0	-2
Brc1ccc(N=NNc2ccccc2)cc1	2	5.8*	-32	-3	1	1	-2	-1
COCCCn1c(=O)/c(=C\c2ccccc2OC(F)F)s/c1=C(/C#N)C(=O)NC(C)C	0	3	0	4	4	.	.	.
COc1ccc(C(=O)Nc2ccc(O)cc2C(=O)O)cc1	-4	11*	-18	-1	5	10	9.8*	2
Oc1ccc(N=Nc2ccc3c(c2)OCCO3)c2cccnc12	1	11*	100*	2	-6	26	8.4*	8.1*
Cc1cccc(NC(=O)COC(=O)c2ccc(C)c(S(=O)(=O)N3CCCCC3)c2)c1	-4	-2	.	.	2	2	.	.
COc1ccc(C(=O)Nc2ccccc2C(=O)Nc2ccccc2C(=O)O)cc1	12	5.6*	81*	-4	4	3	5	0
COc1ccc(C)cc1N=Nc1ccc(O)c2ncccc12	.	9.0*	109*	.	-11	26	11*	7.0*
SMILES	IDE inh	Rin1 Abl inh	Calb FLC	TPT1 inhibitor	IDE cell activ	Rpn11 inh	Rin1-Abl confirm	GFP quench-1	others
COc1ccc(C2CC(c3ccc(Cl)cc3)=NN2C(C)=O)cc1 (stereo not drawn)	-5	-5	-40	0	-2	0	.	.
OC[C@@H]1CN(Cc2ccc(-c3ccccc3)cc2)C[C@H](n2cnc3c(NC4CC4)ncnc32)O1	.	26*	.	.	.	4	21*	-1	GFP quench dose=>68
Cc1cc(=O)n(-c2ccc(C(=O)O)cc2)[nH]1	0	8.3*	-2	2	-2	13	0	-1
COc1ccccc1CNc1nc(NCCNC(C)=O)c2sccc2n1	.	19*	.	.	.	-7	15*	0
COC(=O)C1=C(C)NC(C)=C(C(=O)OC)C1c1ccc(-c2cc(Cl)ccc2Cl)o1	1	0	-13	5	5	14	.	.
Cc1ccc(C(=O)Nc2ccncc2)cc1S(=O)(=O)N1CCCCC1	.	0	.	.	.	-1	.	.
CN(C)c1ccc(/C=N/N(CCO)C2=NS(=O)(=O)c3ccccc32)cc1	12	-4	0	-2	-33	.	.	.
COc1ccccc1CN1CCC(CNS(=O)(=O)c2cc(-c3cc(C)no3)ccc2OC)CC1	3	12*	0	1	0	1	1	0
CCOC(=O)C1CCN(C(c2cc3c(C)ccc(C)c3[nH]c2=O)c2nnnn2C2CCCCC2)CC1 (stereo not drawn)	5	-4	24	14	3	19	.	.
Cc1c(N=NC2=C(O)CC(C)(C)CC2=O)c(=O)n(-c2ccccc2)n1C	5	10*	96*	4	5	9	2	3
